Here are results for 38 compounds from PubChem BioAssay (Tox21).

Each structure is given as a SMILES string. Inconclusive results are not listed. Entries that show only a call come without a potency. Values without a mark were called inactive. Active and inactive are the calls of the source. No rule for the calls is given here.
Potency is read from the fitted curve at half-maximal effect.

This assay is described as follows: qHTS assay to identify small molecule antagonists of the estrogen related receptor signaling pathway with the pleiotropic PPARgamma coactivator (PGC) from Tox21 10K library (AID 1224841). Also: actives are mostly falling curves and most rising ones were filed inactive; nearly all actives have a fitted effect of over 50% in size. To be noted: PGC/ERR reporter cell line, ONE-Glo luciferase, 18 h; series mostly up to 92.4 µM. In short, it runs like this:
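qHTS antagonist format: PGC/ERR cells, 2k/well, compound in DMSO by pin transfer after 6 h attachment, 18 h treatment at 37 C, One-Glo luminescence read at 30 min.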
(In general: Quantitative high-throughput screening tests each substance at several concentrations.)
Consider `CC(=O)Nc1ccc(C)cc1`, for which the Potency entry is “inactive”.

For the compound `CCC1COC(=O)O1` (stereo not drawn), the Potency result is “inactive”.

In the case of `C[CH2][Ge]([Cl])([CH2]C)[CH2]C`, the Potency result is “inactive”.

As for `Cc1cccc(Nc2ccncc2S(=O)(=O)NC(=O)NC(C)C)c1`, the Potency entry is “inactive”.

In the case of `Oc1ccccc1Cc1ccccc1O`, the Potency result was “inactive”.

As for `CCCCCN(CCCOC)C(=O)C(CCC(=O)O)NC(=O)c1ccc(Cl)c(Cl)c1` (stereo not drawn), the Potency entry is “inactive”.

`NS(=O)(=O)c1ccccc1OC(F)(F)F`: the Potency entry is “inactive”.

For the compound `CC(=O)OCCCc1ccccc1`, the Potency entry is “inactive”.

In the case of `CN[C@@H]1[C@@H](O)[C@@H](O[C@@H]2[C@H](O)[C@H](O[C@H]3OC(CN)=CC[C@H]3N)[C@@H](N)C[C@H]2N)OCC1(C)O` (stereo partly drawn), the Potency entry was “inactive”.

As for `CCC(C)(C)C1CCC(=O)CC1`, the Potency result is “inactive”.

Consider `Cc1ccccc1C`, for which the Potency result was “inactive”.

As to `NC(=O)NNC(N)=O`, the Potency entry is “inactive”.

Regarding `CCCCCCCCCCCCCCCC(=O)NCCO`, the Potency entry is “inactive”.

With `O=C(O)c1ccc(OCCN2CCCCC2)cc1`, the Potency entry is “inactive”.

As to `C=CCOc1c(Br)cc(Br)cc1Br`, the Potency entry is “inactive”.

`O=CN1CCOCC1`: the Potency entry was “inactive”.

As for `CCCCCCCCOC(C)=O`, the Potency entry is “inactive”.

For `CC(C)COC(=O)COc1ccc(Cl)cc1Cl`, the Potency result is “inactive”.

As to `CCCCC(C)C(=O)O` (stereo not drawn), the Potency entry was “inactive”.

Regarding `CCCCCCCCCCCCCCCCI`, the activity, negative = inhibition was -7.26% [at 19 µM].

Consider `COc1ccc(NS(=O)(=O)c2ccc(N)cc2)nn1`, for which the Potency result is “inactive”.

`O=c1[nH]c(=O)c2ccccc2o1`: the Potency entry is “inactive”.

Take `CNCc1ccccc1`: the Potency result is “inactive”.

Take `O=C(COCCOCCOCC(=O)Nc1c(I)cc(I)c(C(=O)O)c1I)Nc1c(I)cc(I)c(C(=O)O)c1I`: the Potency entry was “inactive”.

In the case of `CCCCCCCCCCC`, the Potency entry is “inactive”.

For the compound `C=CCOc1c(Br)cc(C(C)(C)c2cc(Br)c(OCC=C)c(Br)c2)cc1Br`, the Potency is 26.6 µM (active).

As for `O=C(O)/C=C/c1ccccc1`, the Potency entry was “inactive”.

As for `C[C@H](CCC(=O)NCC(=O)O)[C@H]1CC[C@H]2[C@@H]3[C@H](O)C[C@@H]4C[C@H](O)CC[C@]4(C)[C@H]3C[C@H](O)[C@]12C`, the Potency result was “inactive”.

On to `CCCOC(=O)CCCCC(=O)OCCC`, for which the Potency result is “inactive”.

Consider `CN(C)CCOCCN(C)CCO`, for which the Potency result was “inactive”.

As to `CC(C)SCc1ccco1`, the Potency result is “inactive”.

Turning to `CCNC(=O)NCCCOc1cccc(CN2CCCCC2)c1`, the Potency entry was “inactive”.

For `COc1cc(C=O)ccc1OC(=O)C(C)C`, the Potency entry was “inactive”.

Turning to `O=C(Oc1ccccc1C(=O)O)c1ccccc1O`, the Potency result is “inactive”.

On to `CCCCCCCCCCCCCCCCCCN(C)C`, for which the Potency entry was “inactive”.

For the compound `O=C(O)CCNC(=O)c1ccccc1`, the Potency entry is “inactive”.

Regarding `CC(=O)Nc1ncc([N+](=O)[O-])s1`, the Potency entry is “inactive”.

With `COc1cccc2sc(N)nc12`, the Potency entry is “inactive”.
